Records with an inconclusive call do not appear. A number with no mark means an inactive call. Calls of active or inactive are those of the source. The call rests on the fitted dose curve; in most records, active means well fitted cell-killing curve with a large enough effect; inconclusive means small, poorly fitted or top-dose-only effect; inactive means flat fitted curve, though single readings scatter.
Assay: Cell Viability - LYMP2-014 (AID 983);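 further: cells exposed to compound for 24 h at 37 °C; nearly all actives have a fitted effect of over 50% in size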
Settings: LYMP2-014 lymphoblastoid cells, viability qHTS; series mostly up to 92.2 µM; activity change, negative = cytotoxicity: at the top concentration
Description: NIH Chemical Genomics Center [NCGC]
NIH Molecular Libraries Screening Centers Network [MLSCN]
National Institutes of Environmental Health Sciences [NIEHS]
National Toxicology Program [NTP]
We have developed a 1536-well cell-based assay for quantitative high throughput screening (qHTS) against a number of cell lines to determine in vitro cytotoxicity of small molecules. This particular assay uses a human lymphoblastoid cell line (LYMP2-014) purchased from Coriell Institute for Medical Research.
NCGC Assay Protocol Summary:
The CellTiter-Glo luminescent cell viability assay (Promega) is a homogeneous method to measure the number of viable cells in culture. The end point readout of this assay is based on quantitation of intracellular ATP, an indicator of metabolic activity, using the luciferase reaction. Luciferase catalyzes the oxidation of beetle Luciferin to oxyluciferin and light in the presence of ATP. The luminescent signal is proportional to amount of ATP present.
Using the CellTiter-Glo luminescent cell viability assay, the amount of cellular ATP was measured in the lymphoblastoid cell line with complete culture medium following compound treatment for 24 hours. The assay was performed in opaque white Kalypsys 1536-well plates. In the screen, tetraoctylammonium bromide was used as positive control. Library compounds were measured for their ability to cause acute toxicity in the cell line, as reflected by a decrease in intracellular ATP levels, in a concentration-dependent manner. […] AC50 values were determined from concentration-response data modeled with the standard Hill equation.
qHTS protocol for CellTiter Glo lymphoblastoid cellular assay
[Step] [Parameter] [Value] [Description]
1. Reagent; 5 uL; 2500 lymphoblastoid cells/well
2. Time; 5 hr; 37 C incubation
4. Controls; 23 nL; Tetraoctylammonium bromide 6.4pM to 92 uM
5. Time; 24 hr; 37 C incubation
6. Reagent; 5 uL; CellTiter Glo reagent
7. Time; 30 min; Room Temperature
8. Detection; Luminescence; Viewlux plate reader
Keywords: cell viability, cytotoxicity, lymphoblastoid cell line, luminescence, NTPHTS, NTPHTS_NCGC, NIEHS, DSSTox, MLSMR, MLSCN, NIH Roadmap, qHTS, NCGC
Potency means the concentration at half of the fitted maximal effect.

Compound | activity change, negative = cytotoxicity [%] | Potency
CCOCCO | 3.56 | –
BrC/C=C/CBr | -6.73 | –
Cc1ccc(C)c(O)c1 | -2.75 | –
CC/C(C)=N/O | -6.73 | –
CC=C(Cl)Cl | -2.31 | –
O=C(O)CNC(=O)c1ccc([N+](=O)[O-])cc1 | -9.7 | –
Cc1cccc2ccccc12 | 2.44 | –
O=[N+]([O-])c1ccc(Cl)cc1Cl | -5.97 | –
CC(C)(O)C(=O)O | -9.59 | –
CC1CCC2CC1C2(C)C (stereo not given) | -9.55 | –
CCOC(=O)C(C)C(C)=O (stereo not given) | 3.88 | –
C=C(C)C(=O)OCC(C)O (stereo not given) | 2.69 | –
NC(=S)NNC(N)=S | -0.525 | –
Cc1c(N)cccc1[N+](=O)[O-] | 3.19 | –
CCC(C)(C)C | -8.06 | –
Clc1cc(Cl)cc(Cl)c1 | -0.898 | –
CCNc1ccccc1 | -1.76 | –
CCCCCNCCCCC | -11.1 | –
COC(=O)CCCC(=O)OC | -3.23 | –
C=Cc1ccccc1C=C | 0.0542 | –

Compound | activity change, negative = cytotoxicity [%] | Potency
COc1cccc2sc(N)nc12 | -1.51 | –
CCc1ccccc1O | -1.84 | –
NC(N)=S | -8.03 | –
O=[N+]([O-])c1ccc(NCCO)c(OCCO)c1 | 4.57 | –
NC=O | 0.0961 | –
CC(=O)c1cccc([N+](=O)[O-])c1 | -3.83 | –
Cc1ccc(C(=O)O)cc1 | -0.25 | –
CC(=O)c1ccc([N+](=O)[O-])cc1 | -12.9 | –
O=C1NC(=O)c2cc([N+](=O)[O-])ccc21 | 0.82 | –
c1ccc2[nH]cnc2c1 | -3.2 | –
C=CC(=O)NC(C)C | -1.98 | –
Cc1cccc(C)c1[N+](=O)[O-] | 0.145 | –
COc1ccc(N)c(C)c1 | 0.323 | –
Cc1ccccc1C=O | -2.7 | –
O=[N+]([O-])c1cccc(C(F)(F)F)c1 | 1.54 | –
CNC(=O)N(c1ccccc1)c1ccccc1 | 2.37 | –
CCOCCOCC | -4.98 | –
CC(=O)Nc1ccc(N)cc1 | 1.9 | –
CCCCC/C=C/C=C/C=O | – | 50.1 µM (active)
CC(N)CN (stereo not given) | 3.21 | –

Reference: PubChem BioAssay (NCATS)
